# Data from PubChem BioAssay AID1159580 (chemical genetic matrix, 2015).
# Several values for one entry are separate records, joined by “and”; a condition that tells them apart may be missing. Identical values can stand only once. The whole screen tested about 5,500 compounds, of which about 2,000 (36%) were called active. Not shown: some 18% with an inconclusive outcome. The list shows a part of the results. A number with no mark means an inactive call. Cut-off read from the data, not from the text of the source: active = normalized growth mostly below about 0.91 (no sharp cut-off); inconclusive = no clear call, values can overlap the other calls; inactive = mostly above about 0.92.
# Assay: chemical genetic growth profiling, strain panel (AID 1159580);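 note: tested at 20 µM; growth read once vehicle control cultures reached saturation at 30 °C; 1 = growth at the plate median or of vehicle wells; lower values mean less growth of the strain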
# Conditions: growth OD
structure (smiles),measurement,setting,value
O=c1c(O)c(-c2cc(O)c(O)c(O)c2)oc2cc(O)cc(O)c12,normalized growth,"S. cerevisiae deletion strains, locus YAL040C, strain CLN3, active compounds read low",1.07
same,normalized growth,"S. cerevisiae deletion strains, locus YBR021W, strain FUR4, active compounds read low",1.01
same,normalized growth,"S. cerevisiae deletion strains, locus YBR229C, strain ROT2, active compounds read low",1
same,normalized growth,"S. cerevisiae deletion strains, locus YCL029C, strain bik1, active compounds read low",1.02
same,normalized growth,"S. cerevisiae deletion strains, locus YCL061C, strain MRC1 (second series), active compounds read low",0.985
same,normalized growth,"S. cerevisiae deletion strains, locus YDL035C, strain GPR1, active compounds read low",0.972
same,normalized growth,"S. cerevisiae deletion strains, locus YDL074C, strain BRE1, active compounds read low",1.01
same,normalized growth,"S. cerevisiae deletion strains, locus YDL101C, strain DUN1, active compounds read low",1.03
same,normalized growth,"S. cerevisiae deletion strains, locus YDL185W, strain tfp1, active compounds read low",1.02
same,normalized growth,"S. cerevisiae deletion strains, locus YDL192W, strain arf1, active compounds read low",1.02
same,normalized growth,"S. cerevisiae deletion strains, locus YDR101C, strain arx1, active compounds read low",1
same,normalized growth,"S. cerevisiae deletion strains, locus YDR150W, strain NUM1, active compounds read low",1.02
same,normalized growth,"S. cerevisiae deletion strains, locus YDR162C, strain NBP2, active compounds read low",0.963
same,normalized growth,"S. cerevisiae deletion strains, locus YDR318W, strain mcm21, active compounds read low",1.01
same,normalized growth,"S. cerevisiae deletion strains, locus YDR363W, strain ESC2, active compounds read low",1.03
same,normalized growth,"S. cerevisiae deletion strains, locus YDR388W, active compounds read low",1.02
same,normalized growth,"S. cerevisiae deletion strains, locus YDR502C, strain sam2, active compounds read low",1
same,normalized growth,"S. cerevisiae deletion strains, locus YEL061C, strain CIN8, active compounds read low",1
same,normalized growth,"S. cerevisiae deletion strains, locus YER002W, strain NOP16, active compounds read low",1
same,normalized growth,"S. cerevisiae deletion strains, locus YER110C, active compounds read low",1.03
same,normalized growth,"S. cerevisiae deletion strains, locus YER155C, strain BEM2, active compounds read low",0.999
same,normalized growth,"S. cerevisiae deletion strains, locus YER167W, strain BCK2, active compounds read low",0.997
same,normalized growth,"S. cerevisiae deletion strains, locus YGL078C, strain dbp3, active compounds read low",1
same,normalized growth,"S. cerevisiae deletion strains, locus YGL086W, strain mad1, active compounds read low",1
same,normalized growth,"S. cerevisiae deletion strains, locus YGL248W, strain PDE1, active compounds read low",1.03
same,normalized growth,"S. cerevisiae deletion strains, locus YGR078C, strain PAC10, active compounds read low",0.959
same,normalized growth,"S. cerevisiae deletion strains, locus YGR135W, strain pre9, active compounds read low",0.998
same,normalized growth,"S. cerevisiae deletion strains, locus YGR229C, strain SMI1, active compounds read low",0.416 (active)
same,normalized growth,"S. cerevisiae deletion strains, locus YGR252W, strain gcn5, active compounds read low",1
same,normalized growth,"S. cerevisiae deletion strains, locus YHR030C, strain SLT2, active compounds read low",1.01
same,normalized growth,"S. cerevisiae deletion strains, locus YHR079C, strain IRE1 (second series), active compounds read low",1.01
same,normalized growth,"S. cerevisiae deletion strains, locus YHR094C, strain hxt1, active compounds read low",1.03
same,normalized growth,"S. cerevisiae deletion strains, locus YHR129C, strain ARP1, active compounds read low",1.02
same,normalized growth,"S. cerevisiae deletion strains, locus YHR200W, strain rpn10, active compounds read low",1.02
same,normalized growth,"S. cerevisiae deletion strains, locus YIL066C, strain RNR3, active compounds read low",0.976
same,normalized growth,"S. cerevisiae deletion strains, locus YIL073C, strain SPO22, active compounds read low",1.03
same,normalized growth,"S. cerevisiae deletion strains, locus YIL125W, strain kgd1, active compounds read low",1.02
same,normalized growth,"S. cerevisiae deletion strains, locus YIR030C, strain dcg1, active compounds read low",1
same,normalized growth,"S. cerevisiae deletion strains, locus YJL095W, strain BCK1, active compounds read low",1.05
same,normalized growth,"S. cerevisiae deletion strains, locus YJL134W, strain LCB3, active compounds read low",1
same,normalized growth,"S. cerevisiae deletion strains, locus YJL168C, strain set2, active compounds read low",1.01
same,normalized growth,"S. cerevisiae deletion strains, locus YJL187C, strain SWE1 (second series), active compounds read low",1.05
same,normalized growth,"S. cerevisiae deletion strains, locus YJR043C, strain POL32, active compounds read low",0.965
same,normalized growth,"S. cerevisiae deletion strains, locus YJR075W, strain HOC1, active compounds read low",0.993
same,normalized growth,"S. cerevisiae deletion strains, locus YKL009W, strain mrt4, active compounds read low",0.996
same,normalized growth,"S. cerevisiae deletion strains, locus YKL068W, active compounds read low",1.01
same,normalized growth,"S. cerevisiae deletion strains, locus YKL085W, strain MDH1 (second series), active compounds read low",1
same,normalized growth,"S. cerevisiae deletion strains, locus YKL085W, strain MDH1, active compounds read low",1
same,normalized growth,"S. cerevisiae deletion strains, locus YKL190W, strain CNB1, active compounds read low",1.01
same,normalized growth,"S. cerevisiae deletion strains, locus YKR001C, strain vps1, active compounds read low",1.01
same,normalized growth,"S. cerevisiae deletion strains, locus YLR039C, strain RIC1, active compounds read low",1
same,normalized growth,"S. cerevisiae deletion strains, locus YLR058C, strain SHM2, active compounds read low",1.01
same,normalized growth,"S. cerevisiae deletion strains, locus YLR102C, strain apc9, active compounds read low",1.02
same,normalized growth,"S. cerevisiae deletion strains, locus YLR262C, strain YPT6, active compounds read low",0.997
same,normalized growth,"S. cerevisiae deletion strains, locus YLR268W, strain sec22, active compounds read low",1.03
same,normalized growth,"S. cerevisiae deletion strains, locus YLR330W, strain CHS5, active compounds read low",1.01
same,normalized growth,"S. cerevisiae deletion strains, locus YLR342W, strain FKS1 (second series), active compounds read low",1.04
same,normalized growth,"S. cerevisiae deletion strains, locus YLR371W, strain rom2, active compounds read low",1.01
same,normalized growth,"S. cerevisiae deletion strains, locus YLR418C, strain cdc73, active compounds read low",0.981
same,normalized growth,"S. cerevisiae deletion strains, locus YML016C, strain PPZ1, active compounds read low",1
same,normalized growth,"S. cerevisiae deletion strains, locus YML032C, strain rad52, active compounds read low",1
same,normalized growth,"S. cerevisiae deletion strains, locus YML124C, strain tub3, active compounds read low",1.01
same,normalized growth,"S. cerevisiae deletion strains, locus YMR078C, strain ctf18, active compounds read low",1.01
same,normalized growth,"S. cerevisiae deletion strains, locus YMR223W, strain ubp8, active compounds read low",1
same,normalized growth,"S. cerevisiae deletion strains, locus YMR263W, strain SAP30, active compounds read low",1.05
same,normalized growth,"S. cerevisiae deletion strains, locus YMR307W, strain GAS1, active compounds read low",0.969 and 0.876
same,normalized growth,"S. cerevisiae deletion strains, locus YNL067W, strain RPL9B, active compounds read low",1.06
same,normalized growth,"S. cerevisiae deletion strains, locus YNL175C, strain NOP13, active compounds read low",0.999
same,normalized growth,"S. cerevisiae deletion strains, locus YNL197C, strain WHI3, active compounds read low",0.997
same,normalized growth,"S. cerevisiae deletion strains, locus YNL224C, strain SQS1, active compounds read low",0.967
same,normalized growth,"S. cerevisiae deletion strains, locus YNL233W, strain BNI4, active compounds read low",1.05
same,normalized growth,"S. cerevisiae deletion strains, locus YNL250W, strain rad50, active compounds read low",1.02
same,normalized growth,"S. cerevisiae deletion strains, locus YNL271C, strain bni1, active compounds read low",1.01
same,normalized growth,"S. cerevisiae deletion strains, locus YNL298W, strain CLA4, active compounds read low",1.02
same,normalized growth,"S. cerevisiae deletion strains, locus YNL307C, strain MCK1, active compounds read low",1.02
same,normalized growth,"S. cerevisiae deletion strains, locus YNL322C, strain KRE1, active compounds read low",0.898 (active)
same,normalized growth,"S. cerevisiae deletion strains, locus YNR052C, strain pop2, active compounds read low",1
same,normalized growth,"S. cerevisiae deletion strains, locus YOL006C, strain TOP1, active compounds read low",1.08
same,normalized growth,"S. cerevisiae deletion strains, locus YOL012C, strain htz1",0.839
same,normalized growth,"S. cerevisiae deletion strains, locus YOL147C, strain pex11, active compounds read low",1.02
same,normalized growth,"S. cerevisiae deletion strains, locus YOR061W, strain CKA2, active compounds read low",0.99
same,normalized growth,"S. cerevisiae deletion strains, locus YOR069W, strain VPS5, active compounds read low",1.01
same,normalized growth,"S. cerevisiae deletion strains, locus YOR083W, strain WHI5 (second series), active compounds read low",0.957
same,normalized growth,"S. cerevisiae deletion strains, locus YOR136W, strain idh2, active compounds read low",1.03
same,normalized growth,"S. cerevisiae deletion strains, locus YOR144C, strain elg1, active compounds read low",1.01
same,normalized growth,"S. cerevisiae deletion strains, locus YOR184W, strain ser1, active compounds read low",1
same,normalized growth,"S. cerevisiae deletion strains, locus YOR316C, strain cot1, active compounds read low",1.02
same,normalized growth,"S. cerevisiae deletion strains, locus YPL055C, strain LGE1, active compounds read low",1.01
same,normalized growth,"S. cerevisiae deletion strains, locus YPL241C, strain CIN2, active compounds read low",0.995
same,normalized growth,"S. cerevisiae deletion strains, locus YPR119W, strain clb2, active compounds read low",1.01
same,normalized growth,"S. cerevisiae deletion strains, locus YPR141C, strain kar3, active compounds read low",1.01
same,normalized growth,"S. cerevisiae deletion strains, locus YPR163C, strain tif3, active compounds read low",1.01
same,normalized growth,"S. cerevisiae deletion strains, locus YPR167C, strain met16, active compounds read low",1.01
same,normalized growth,"S. cerevisiae deletion strains, strain wtn01, active compounds read low",1.02
same,normalized growth,"S. cerevisiae strains, strain wild type, active compounds read low",1.01
